Source: ChEMBL document CHEMBL3433997, “St. Jude Leishmania screening dataset” (2016)
Where “and” joins values, the source holds several entries; their conditions need not be identical. Equal values may be shown once.

Legend:
Assay type in all cases: functional
[1] = target: Solute carrier family 2, facilitated glucose transporter member 1 (Homo sapiens) (UniProt P11166); assay: ST_JUDE_LEISH: Cytotoxicity at 2uM final concentration against transgenic Leishmania Mexicana promastigotes LmGLUT1 that are glucose transport deficient and complemented with the human glucose transporter GLUT1. Activity is measured by DNA content using SYBR green in vitro
Sequence of Solute carrier family 2, facilitated glucose transporter member 1 (Homo sapiens) (P11166 whole entry): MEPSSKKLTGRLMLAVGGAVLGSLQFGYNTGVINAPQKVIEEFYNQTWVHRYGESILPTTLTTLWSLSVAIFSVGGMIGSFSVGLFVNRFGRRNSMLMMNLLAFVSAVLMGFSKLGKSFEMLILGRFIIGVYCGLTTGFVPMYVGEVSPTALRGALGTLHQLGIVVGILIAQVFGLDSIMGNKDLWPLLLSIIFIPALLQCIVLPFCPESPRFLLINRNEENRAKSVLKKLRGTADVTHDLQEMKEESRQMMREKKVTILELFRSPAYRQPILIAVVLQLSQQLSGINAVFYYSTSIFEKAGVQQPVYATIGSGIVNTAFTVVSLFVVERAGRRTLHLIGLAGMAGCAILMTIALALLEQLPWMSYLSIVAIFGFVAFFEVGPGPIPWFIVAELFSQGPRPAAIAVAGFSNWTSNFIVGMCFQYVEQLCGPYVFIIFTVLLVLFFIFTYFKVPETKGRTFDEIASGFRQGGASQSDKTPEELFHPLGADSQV

[2] = target: Hexose transporter 1 (Plasmodium falciparum) (UniProt O97467); assay: ST_JUDE_LEISH: Cytotoxicity at 2uM final concentration against transgenic Leishmania Mexicana promastigotes LmPfHT that are glucose transport deficient and complemented with the Plasmodium falciparum hexose transporter. Activity is measured by DNA content using SYBR green in vitro
[3] = target: Glucose transporter (Leishmania mexicana) (UniProt O61059); assay: ST_JUDE_LEISH: Cytotoxicity at 2uM final concentration against transgenic Leishmania Mexicana promastigotes LmGT2 that are glucose transport deficient and complemented with the L. Mexicana glucose transporter 2. Activity is measured by DNA content using SYBR green in vitro

| SMILES | inhibition [1] | inhibition [2] | inhibition [3] |
| --- | --- | --- | --- |
| COc1cccc(O)c1CNCC(O)c1cccc(C(F)(F)F)c1 (stereo not given) | 0.43% | 0.5% | 0.29% |
| CC(=O)N(Cc1ccccc1-c1cccc(CNCc2ccc3c(c2)OCO3)c1)C1CCN(Cc2ccccc2)CC1 | 3.8% | 5.58% | 3.79% |
| CC(NC(C)(C)C)C(O)c1ccc(Cl)c(C(F)(F)F)c1 (stereo not given) | 1.86% | 0.38% | 1.11% |
| CS(=O)(=O)Nc1ccc2[nH]cc(C3CCN(CC4CCN(C(=O)/C=C/c5ccc(Cl)c(Cl)c5)CC4)CC3)c2c1 | 4.43% | 3.49% | 4.09% |
| CC(C)c1ccc(C=CC(=O)NC2CCC(CN3CCC(c4c[nH]c5ccccc45)CC3)CC2)cc1 (stereo not given) | 2.2% | 1.4% | 2.47% |
| COc1cc(NC(=O)c2nn(CCCN3CCC4(CC3)C(=O)NCN4c3ccccc3)cc2-c2ccc(Cl)c(Cl)c2)cc(OC)c1OC | -0.06% | 8.62% | 0.13% |
| COc1cccc(C(=O)C2CC2CN2CC=C(c3c(C)[nH]c4ccccc34)CC2)c1 (stereo not given) | 1.94% | -3.97% | 4.19% |
| Cc1ccc(CC(C)NCC(O)c2cccc(C#N)c2)cc1 (stereo not given) | 9.34% | 13.4% | 9.79% |
| CC[C@H]1CN2CC[C@H]1C[C@H]2[C@H](O)c1cc(-c2ccc(Cl)c(Cl)c2)nc2ccc(OC)cc12 | 12.6% | 9.65% | 9.4% |
| O=C(/C=C/c1cccc(Cl)c1)NC1CCC(CN2CCC(c3c[nH]c4ccccc34)CC2)CC1 (stereo not given) | 2.39% and 2.9% | 2.82% and 1.43% | -0.58% and 2.44% |
| Cc1[nH]c2cc(Cl)ccc2c1C1=CCN(CCN2CCOc3c(Br)cccc3C2=O)CC1 | 5.36% | 5.27% | 6.71% |
| N#Cc1ccc(N(CC(=O)NCCc2ccc(F)cc2)CC2CC2)c2ccccc12 | -0.35% | -0.59% | 1.47% |
| COC(=O)c1ccc(CC(C)NCC(O)c2cccc(Br)c2)cc1 (stereo not given) | -0.96% | -1.92% | 2.26% |
| CN1CC[C@H](N(Cc2ccccc2F)c2ccc(C#N)c(Cl)c2)C1 | 2.58% | 3.02% | 4.63% |
| Cc1cc(NC(=O)[C@@H](Nc2ccc(C#N)c3ccccc23)C2CCCCC2)ccc1F | -1.97% | -0.16% | -0.25% |
| COc1cccc(CN2CCC(CCOC(c3ccccc3)c3ccc(Cl)cc3)CC2)c1O (stereo not given) | 26.2% | 26.5% | 12.5% |
| CC[C@H]1C[N+]2([O-])CC[C@@H]1C[C@H]2[C@H](O)c1cc(-c2ccccc2)nc2ccc(OC)cc12 | 5.08% | 2.87% | 4.7% |
| CC(C)CNCc1ccc(-c2cccc(CN(C(=O)NC3CCCCC3)C3CCN(Cc4ccccc4)CC3)c2)cc1 | 0.87% | -0.07% | 3.1% |
| CCN(Cc1ccccc1)CC(O)c1ccc(Cl)c(Cl)c1 (stereo not given) | 0.91% | 0.62% | 1.21% |
| Cc1ccc(CC(C)NCC(O)c2cccc([N+](=O)[O-])c2)cc1 (stereo not given) | 0.3% | -0.33% | 1.06% |
| COC(=O)c1ccc(CC(C)NCC(O)c2cccc(C(F)(F)F)c2)cc1 (stereo not given) | 2.79% and 2.21% and 1.58% | -0.93% and 1.17% and 2.06% | 2.89% and 0.72% and 2.04% |
| C=C[C@H]1CN2CC[C@H]1C[C@@H]2[C@@H](O)c1ccnc2ccccc12 | -1.24% | 1.12% | 0.13% |
| Cc1nc(-c2ccc(-c3ccc(C(=O)Nc4ccc5c(c4)C4(CCNCC4)CO5)cc3)c(C)c2)no1 | 2.05% | 5.12% | 1.93% |
| O=C(CCC(=O)c1ccc2c3c(cccc13)CC2)NC1CCC(CN2CCC(c3c[nH]c4ccccc34)CC2)CC1 (stereo not given) | 3.08% | 3.49% | 4.96% |

| SMILES | inhibition [1] | inhibition [2] | inhibition [3] |
| --- | --- | --- | --- |
| CCOc1ccc(Br)cc1/C=C/C(=O)Nc1ccc2c(c1)C1CCC2N1C (stereo not given) | 2.58% | 0.43% | 3.45% |
| CCCCCC(C)C(C)c1cc(O)c2c(c1)OC1(C(C)C)CC(O)C(C)C2C1 (stereo not given) | 5.93% | 5.5% | 6.4% |
| COc1ccc(C[C@@H](C)NC[C@H](O)c2cccc(Cl)c2)cc1F | 0.83% and 1.3% | 3.32% and 5.02% | 0.88% and 0.58% |
| CC(C)NC(=O)Cn1cc(C2CCN(CC3CCN(C(=O)/C=C/c4ccc(Cl)c(Cl)c4)CC3)CC2)c2ccccc21 | 1.44% | 0.25% | 1.41% |
| O=C(c1cc(C(=O)NCc2ccc(Cl)cc2)c(=O)n(Cc2ccc(Cl)cc2)c1)c1cc(Cl)ccc1O | -1% | -1.29% | 3.58% |
| O=C1COc2ccccc2N1CCN1CCC(NCc2ccc(-c3cccs3)cc2)CC1 | 8.28% | 7.16% | 3.03% |
| CN(Cc1ccccc1)C1CCN(CCc2c[nH]c3ccc(F)cc23)CC1 | 6.41% | 5.56% | 7.12% |
| CC[C@H]1CN2CC[C@@H]1C[C@@H]2[C@@H](O)c1cc(-c2ccc(F)cc2)nc2ccc(OC)cc12 | 4.08% | 3.07% | 5.29% |
| O=C(C=Cc1ccccc1O)N1CCC(CN2CCC(c3c[nH]c4ccccc34)CC2)CC1 | 2.59% | 2.2% | 2.49% |
| Cc1cccc2c(C3CCN(CC4CCC(NC(=O)/C=C/c5ccc(Cl)c(Cl)c5)CC4)CC3)c[nH]c12 (stereo not given) | 10.9% | 9.79% | 8.09% |
| O=C1NCN(c2ccc(O)cc2)C12CCN(CCCC(c1ccc(F)cc1)c1ccc(F)cc1)CC2 | 3.87% | 3.34% | 3.43% |
| CS(=O)(=O)Nc1ccc2[nH]cc(C3CCN(CC4CCC(NC(=O)/C=C/c5ccc(Cl)c(Cl)c5)CC4)CC3)c2c1 (stereo not given) | 0.82% | 6.93% | -0.55% |
| Cc1cc(N(C)C2CCN(C)CC2)nc(Nc2ccc(Br)cc2)n1 | 3.64% | 6.94% | 1.93% |
| CC(=O)Nc1ccc(CN2CCC(N(C)c3cc(NC(=O)c4cccc(F)c4)ccn3)CC2)cc1 | -0.4% | -0.05% | 0.23% |
| C=C[C@H]1CN2CC[C@@H]1C[C@H]2[C@H](O)c1cc(-c2ccc(F)cc2)nc2ccc(OC)cc12 | 6.56% | 4.6% | 3.68% |
| O=C(/C=C/c1ccc(Cl)c(Cl)c1)N1CCC(CN2CCC(c3c[nH]c4cc(C(F)(F)F)ccc34)CC2)CC1 | 2.28% | 3.35% | -0.87% |
| Cc1cc(N)nc2cc(CNCCc3ccccc3Br)ccc12 | 0.26% | 0.02% | -0.67% |
| CC[C@H]1CN2CC[C@H]1C[C@H]2[C@H](O)c1ccnc2ccc(O)cc12 | 0.99% | 2.1% | 1.04% |
| O=C(Nc1ccccc1OC(F)(F)F)NC1CCC(CN2CCC(c3c[nH]c4ccccc34)CC2)CC1 (stereo not given) | 2.64% and 17.3% | 3.83% and 26.1% | 0.62% and 10.3% |
| Cc1c(C(=O)N[C@@H](C)c2ccccc2)c2cc(O)c(Br)cc2n1C1CCCCC1 | 2.84% | 2.43% | 3.33% |
| CN1CC=C(c2c[nH]c3ccc(OCc4ccccc4)cc23)CC1 | 16.2% | 14.4% | 14.7% |
| O=C(C=Cc1ccc(F)c(Br)c1)N1CCC(CN2CCC(c3c[nH]c4ccccc34)CC2)CC1 | 17.6% | 15.9% | 13.1% |
| COc1ccc(O)c(CN2CCN(c3cc(C)ccc3C)CC2)c1 | 2.93% | 3% | 2.89% |
| C=C[C@H]1CN2CC[C@H]1C[C@H]2[C@H](OS(=O)(=O)O)c1ccnc2ccccc12 | 9.31% | 8.07% | 9.07% |

| SMILES | inhibition [1] | inhibition [2] | inhibition [3] |
| --- | --- | --- | --- |
| C[C@@H]1C[C@@H]([C@H](O)CC2CC(=O)NC(=O)C2)C(=O)[C@@H](C)C1 | 90% | 90.8% | 88.7% |
| C#CCOc1ccc(CC(C)NCC(O)c2cccc(C(F)(F)F)c2)cc1 (stereo not given) | 0.24% | 0.36% | 0.98% |
| O=C(NC1CCC(CN2CCC(c3c[nH]c4ccccc34)CC2)CC1)c1[nH]c(=O)[nH]c(=O)c1F (stereo not given) | -0.09% | 0.08% | -0.11% |
| COc1cc(C=CC(=O)NC2CCC(CN3CCC(c4c[nH]c5ccccc45)CC3)CC2)cc(OC)c1 (stereo not given) | -1.01% | -2.18% | -3.65% |
| O=C(/C=C/c1ccc2ccccc2c1)NC1CCC(CN2CCC(c3c[nH]c4ccccc34)CC2)CC1 (stereo not given) | 1.06% | 1.84% | 3.4% |
| CC[C@H]1CN2CC[C@H]1C[C@H]2C(O)c1cc(OC)nc2ccccc12 (stereo not given in full) | -0.41% | 0.13% | -0.23% |
| O=C(/C=C/c1ccccc1Cl)NC1CCC(CN2CCC(c3c[nH]c4ccccc34)CC2)CC1 (stereo not given) | 2.44% and 5.03% | 0.61% and 3.12% | -3.81% and 6.89% |
| CC(C)CNCc1cccc(-c2cccc(CN(C(=O)Nc3ccccc3)C3CCN(Cc4ccccc4)CC3)c2)c1 | 1.9% | 1.81% | 5.06% |
| CN(c1cc(NC(=O)c2ccc(F)cc2)ccn1)C1CCN(Cc2cccc(F)c2)CC1 | 2.51% | 6.07% | 3.83% |
| N=c1c2c(n(Cc3ccc(Cl)cc3Cl)c3c1CCC3)CCCC2 | 17.8% | 26.7% | 6.7% |
| CC[C@H]1CN2CC[C@H]1C[C@@H]2[C@@H](O)c1ccnc2ccccc12 | -0.01% | 0.66% | -1.98% |
| CCCCCCC(C)(C)c1cc(O)c2c3c(c(=O)oc2c1)CCN(Cc1ccccc1)C3 | 3.18% | 4.84% | 8.58% |
| CC(Cc1ccc(SC(C)(C)C)cc1)NCC(O)c1cccc(Cl)c1 (stereo not given) | -1.59% | -2.57% | -0.72% |
| Cc1[nH]c2ccccc2c1C1=CCN(CCCCCC23CCCc4cccc(c42)NC3=O)CC1 (stereo not given) | 2.18% | 2.47% | 3.51% |
| COc1ccc(-c2ccccc2)cc1NC(=S)NC1CCC(CN2CCC(c3c[nH]c4ccccc34)CC2)CC1 (stereo not given) | 3.8% and 4.09% | 2.57% and 3.78% | 0.72% and 3.03% |
| CCc1nc(N)nc(N)c1-c1cccc(Cl)c1 | 2.71% | 2.32% | 3.02% |
| Cc1csc(-c2ccc3[nH]cc(C4=CCN(C)CC4)c3c2)n1 | 7.46% | 9.43% | 6.12% |
| S=C(NCCc1ccc(Cl)cc1)NC1CCC(CN2CCC(c3c[nH]c4ccccc34)CC2)CC1 (stereo not given) | 2.11% and -0.48% | 0.01% and 3.61% | -2.05% and -1.85% |
| OC1(c2ccc(Cl)c(C(F)(F)F)c2)CCN(CCOC2c3ccccc3CSc3ccc(Cl)cc32)CC1 (stereo not given) | 2.52% | 1.04% | 2.27% |
| COc1cccc(C(=O)C2CC2CN2CC=C(c3c[nH]c4ccc(OC)nc34)CC2)c1 (stereo not given) | 0.65% | 1.41% | 1.94% |
| COc1cc(C=CC(=O)N2CCC(CN3CCC(c4c[nH]c5ccccc45)CC3)CC2)cc(OC)c1 | 2.61% | 0.72% | -2.69% |
| Cc1[nH]c2ccccc2c1C1=CCN(CCCCC2(C)C(=O)Nc3ccccc32)CC1 (stereo not given) | 2.98% | 2.07% | -0.37% |
